Reference: PubChem BioAssay (NCI)
Where “and” joins values, the source holds several entries; their conditions need not be identical. Equal values may be shown once. Compounds without any hit were thinned out: in the full panel of roughly 83,000, 20% have a hit.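 48-hour exposure, single concentration, 96-well plates; percent growth endpoint where 0 means no net growth. Active: below 10.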 Calls of active or inactive are those of the source.

Legend:
Experiment in all cases: NCI-60 one-dose screen, 48 h (100 = growth as untreated, 0 = no growth, -100 = all killed)
Settings in all cases: 10 µM unless noted
HCT-15 colon = test system: HCT-15 colon
HT29 colon = test system: HT29 colon
SNB-75 CNS = test system: SNB-75 CNS
SNB-19 CNS = test system: SNB-19 CNS
U251 CNS = test system: U251 CNS
PC-3 prostate = test system: PC-3 prostate
SK-MEL-5 melanoma = test system: SK-MEL-5 melanoma
UACC-62 melanoma = test system: UACC-62 melanoma
LOX IMVI melanoma = test system: LOX IMVI melanoma
SK-MEL-28 melanoma = test system: SK-MEL-28 melanoma

Row | SMILES | growth (HCT-15 colon) | growth (HT29 colon) | growth (SNB-75 CNS) | growth (SNB-19 CNS) | growth (U251 CNS) | growth (PC-3 prostate) | growth (SK-MEL-5 melanoma) | growth (UACC-62 melanoma) | growth (LOX IMVI melanoma) | growth (SK-MEL-28 melanoma)
1 | CN(C(=O)CN1C(=O)/C(=C/c2ccco2)SC1=S)C1CCS(=O)(=O)C1 (stereo not given) | 87.5% (inactive) | 99.5% (inactive) | 89% (inactive) | 95.7% (inactive) | 102% (inactive) | 102% (inactive) | 98.5% (inactive) | 90% (inactive) | 91.6% (inactive) | 105% (inactive)
2 | CCCSc1nnc(-c2c(C)nc3sccn23)o1 | 65.8% (inactive) | 101% (inactive) | 91.5% (inactive) | 81.2% (inactive) | 87.5% (inactive) | 86.6% (inactive) | 81.6% (inactive) | 69.1% (inactive) | 88.9% (inactive) | 106% (inactive)
3 | O=C(CSc1nc2c(c(=O)[nH]1)CCCC2)Nc1ccccc1C(=O)O | 98.3% (inactive) | 105% (inactive) | 125% (inactive) | 99.7% (inactive) | 103% (inactive) | 106% (inactive) | 99.3% (inactive) | 96.1% (inactive) | 101% (inactive) | 112% (inactive)
4 | CCCCCCCCc1ccc(C(=O)Nc2ccc(C)c(OP(=O)(O)O)c2)cc1 | 95.5% (inactive) | 106% (inactive) | 89.8% (inactive) | 91% (inactive) | 92% (inactive) | 91.3% (inactive) | 103% (inactive) | 90.6% (inactive) | 92.9% (inactive) | 116% (inactive)
5 | O=C(Cn1c(/C=C/c2ccc([N+](=O)[O-])cc2)nc2ccccc2c1=O)Nc1ccccc1 | 85.8% (inactive) | 45.8% (inactive) | 38.5% (inactive) | 37.2% (inactive) | 69.4% (inactive) | 85.1% (inactive) | 82.6% (inactive) | 69.6% (inactive) | 58.4% (inactive) | 76.1% (inactive)
6 | CCCCCCCOc1ccc(S(=O)(=O)Nc2ccc(C)c(F)c2C(=O)O)cc1 | 79.4% (inactive) | 121% (inactive) | 104% (inactive) | 89.4% (inactive) | 91.4% (inactive) | 91% (inactive) | 96.7% (inactive) | 90.6% (inactive) | 98.9% (inactive) | 117% (inactive)
7 | CC1=NN(C2=NC(=O)C(CC(=O)Nc3ccccc3C(F)(F)F)S2)C(c2ccc(N(C)C)cc2)C1 (stereo not given) | 17.1% (inactive) | 40.8% (inactive) | 54.9% (inactive) | 54.5% (inactive) | 49.3% (inactive) | 34.6% (inactive) | 43.4% (inactive) | 41.4% (inactive) | 46.3% (inactive) | 42% (inactive)
8 | CC(C)(C)c1ccc(OCc2nc3ccccc3n2-c2cccc(N)c2)cc1 | 39.3% (inactive) and 103% (inactive) | 30.8% (inactive) and 110% (inactive) | 56.9% (inactive) and 120% (inactive) | 75.3% (inactive) and 100% (inactive) | 59.3% (inactive) and 105% (inactive) | 35.2% (inactive) and 99.9% (inactive) | 5.56% (active) and 98.9% (inactive) | 55.3% (inactive) and 98.3% (inactive) | 54.7% (inactive) and 97.9% (inactive) | 79.4% (inactive) and 121% (inactive)
9 | Cc1[nH]nc2ccc3nc(-c4cn[nH]c4C(F)(F)F)c4c(c3c12)CCCC4 | -4.58% (active) | 5.08% (active) | -9.8% (active) | 3.47% (active) | 7.24% (active) | 4.97% (active) | -51.2% (active) | -57.3% (active) | -39.9% (active) | -20.1% (active)
10 | COc1ccc2[nH]c(O)c(N=Nc3nc(-c4ccc(Br)cc4)cs3)c2c1 | 2.5% (active) | 12.8% (inactive) | -41.4% (active) | 36.4% (inactive) | -39.5% (active) | 21% (inactive) | 35.1% (inactive) | 18.7% (inactive) | 4.53% (active) | 15.4% (inactive)
11 | COc1ccc(N=Nc2c(N)nn3c(N)c(C#N)c(-c4ccc(C)cc4)nc23)cc1 | 47.8% (inactive) | 66.1% (inactive) | 22.9% (inactive) | 89.5% (inactive) | 74.4% (inactive) | 36.8% (inactive) | 55.4% (inactive) | 78.5% (inactive) | 50.1% (inactive) | 91.1% (inactive)
12 | O=C(c1ccc(Cl)cc1)C1[C@H](c2ccccc2Cl)[C@@H](c2ccccc2)NC12C(=O)Nc1ccc(Br)cc12 (stereo not given in full) | -83.8% (active) | -82.3% (active) | -28.7% (active) | -54.6% (active) | -71.6% (active) | -27.9% (active) | -95.5% (active) | -86.2% (active) | -100% (active) | -95.4% (active)
13 | COc1ccc2[nH]c(O)c(N=NC(=O)c3ccc4nc(-c5ccc(Cl)cc5)[nH]c4c3)c2c1 | 105% (inactive) | 86.1% (inactive) | 93.8% (inactive) | 29.6% (inactive) | -30.5% (active) | 58.9% (inactive) | 96.2% (inactive) | 69.8% (inactive) | 24.6% (inactive) | 37.2% (inactive)
14 | Fc1ccc(F)c(CNc2nc(SCCN3CCOCC3)nc3c2cnn3CC(Cl)c2ccc(Br)cc2)c1 (stereo not given) | -17.6% (active) | -49.7% (active) | 56.3% (inactive) | 42.2% (inactive) | 26.7% (inactive) | 25.2% (inactive) | -12.9% (active) | -1.48% (active) | -7.7% (active) | 32.3% (inactive)
15 | COc1cc(C2CC(c3ccc(C(F)(F)F)cc3)=Nc3c(N)nc(N)nc3N2)ccc1Oc1nc(Nc2ccc(F)cc2)nc(N(C)C)n1 (stereo not given) | 18.5% (inactive) | 3.28% (active) | 46.6% (inactive) | 49.3% (inactive) | 41.4% (inactive) | 30.7% (inactive) | 23.9% (inactive) | 86.3% (inactive) | -17.6% (active) | 71.5% (inactive)
16 | COc1cc(C2CC(c3ccc(F)cc3)=Nc3c(N)nc(N)nc3N2)ccc1Oc1nc(Nc2ccc(F)cc2)nc(N(C)C)n1 (stereo not given) | 35.7% (inactive) | 22.1% (inactive) | 58.3% (inactive) | 65.1% (inactive) | 52.9% (inactive) | 27% (inactive) | -94.3% (active) | 73.4% (inactive) | 38.5% (inactive) | 84.2% (inactive)
17 | COc1ccc(Nc2ncnc3sc4c(c23)CCN(Cc2ccccc2)C4)cc1 | 74.9% (inactive) | 98.1% (inactive) | 89.2% (inactive) | 90.8% (inactive) | 88.9% (inactive) | 68.8% (inactive) | 70.4% (inactive) | 43.5% (inactive) | 52.2% (inactive) | 99.8% (inactive)
18 | COc1c(B(O)O)cc(F)cc1-c1nc2c(F)cc3[nH]ncc3c2c2c1CCCC2 | 4.25% (active) | 21.1% (inactive) | -78.1% (active) | 7.54% (active) | 10.8% (inactive) | 12.8% (inactive) | 7.04% (active) | -7% (active) | -16.6% (active) | 25.7% (inactive)
19 | Clc1ccc(Nc2nnc(-c3c[nH]c4ccccc34)o2)cc1 | 40.4% (inactive) | 88.6% (inactive) | 59.5% (inactive) | 85.5% (inactive) | 76.4% (inactive) | 60.7% (inactive) | 87.6% (inactive) | 65.4% (inactive) | 58.1% (inactive) | 91.1% (inactive)
20 | CC1=C(C(=O)Nc2ccccc2)C(c2cccc(Cl)c2Cl)n2c(nc3ccccc32)N1 (stereo not given) | 35.5% (inactive) | 22.1% (inactive) | 47.2% (inactive) | 67.5% (inactive) | 57.2% (inactive) | 18.1% (inactive) | 46.7% (inactive) | 46.7% (inactive) | 49.5% (inactive) | 65.5% (inactive)
21 | Clc1ccc(-c2nc3c4c(-c5ccccc5)c(-c5ccccc5)n(Cc5ccccc5)c4ncn3n2)cc1 | 13.6% (inactive) | -2% (active) | -23.1% (active) | 8.49% (active) | 15.1% (inactive) | -1.48% (active) | -94.6% (active) | 11.7% (inactive) | 11.9% (inactive) | 36.2% (inactive)
22 | COc1ccc(N=Nc2c(N)nn3c(-c4cc5cc(Br)ccc5oc4=O)ccnc23)cc1 | 29.9% (inactive) | 32.9% (inactive) | -14.8% (active) | 2.33% (active) | -12.3% (active) | 44.9% (inactive) | -14.2% (active) | 30.7% (inactive) | 26.4% (inactive) | 28.8% (inactive)
23 | O=C(/C=C1\C(=O)N(Cc2ccccc2)c2ccccc21)c1cc2ccccc2oc1=O | 31.8% (inactive) | 113% (inactive) | 88% (inactive) | 102% (inactive) | 98.4% (inactive) | 90.7% (inactive) | 90.2% (inactive) | 79.5% (inactive) | 85.2% (inactive) | 92.1% (inactive)
24 | C[C@@H]1[C@H]2C[C@@H](C[C@H]1NCc1nc3ccccc3n1C1CCCCCC1)C2(C)C | 27.3% (inactive) | 51.4% (inactive) | 82% (inactive) | 59.3% (inactive) | 67.2% (inactive) | 37.1% (inactive) | 4.99% (active) | 47.9% (inactive) | 44% (inactive) | 77.5% (inactive)
25 | Cc1ccc(C(=O)Nc2cc(-c3ccncc3)cc(C(F)(F)F)c2)cc1C#Cc1cnc2cccnn12 | 40.5% (inactive) | 26.9% (inactive) | 93.7% (inactive) | 92.9% (inactive) | 66.5% (inactive) | 75.1% (inactive) | 34.4% (inactive) | 14.4% (inactive) | 11.1% (inactive) | 16.2% (inactive)
